Source: PubChem BioAssay (National Center for Advancing Translational Sciences (NCATS))
Most compounds without a hit are left out; they make up all but 3% or so of the library.
Sm TGR inh: blocks Schistosoma mansoni thioredoxin glutathione reductase; purified TGR, DTNB reduction, TNB absorbance 405 nm; Q962Y6; AID 485364; 3% of 360,000 active; Potency, µM (top dose mostly 114 µM), hits mostly inhibitors; active = well fitted inhibition curve with a large enough effect; inconclusive = small, poorly fitted or top-dose-only effect; inactive = no such curve, though single readings can be large or run the other way; note: nearly all actives have a fitted effect of over 60% in size
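Kinetic colorimetric format: TGR-catalysed, NADPH-driven DTNB reduction monitored via TNB absorbance. Enzyme dispensed at 20 nM; compound exposure 15 min at room temperature before reaction start.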
SARS PLpro yeast: blocks SARS-CoV papain-like protease in a yeast assay; S. cerevisiae expressing SARS-CoV PLpro, growth rescue; Potency, µM (series often up to 32.9 µM), usual class: activators; 0.19% of 330,000 active; calls by dose curve; note: nearly all actives have a fitted effect of over 55% in size
A number is an active result; - = inactive; ? = inconclusive; . = no result shown; [ ] = dose if it differs, or a comment.

SMILES	Sm TGR inh	SARS PLpro yeast
Cc1ccc2onc(CC(=O)N3CCN(c4ccc(F)cc4)CC3)c2c1	-	.
COc1ccc(OC)c(NC(=O)c2c(NCc3ccc(N(C)C)cc3)sc3c2CCCC3)c1	22µM	.
O=C(CCc1ccccc1)N(Cc1cccnc1)c1nc2ccc(F)cc2s1	-	.
COc1ccc(C(=O)c2no[n+]([O-])c2C(=O)c2ccc(OC)cc2)cc1	0.35µM	-
O=C(NCC(c1ccc2c(c1)OCO2)N1CCN(c2ccccc2)CC1)C(=O)Nc1cccc(F)c1 (stereo not drawn)	-	.
C#CCNC(=O)C1=C[C@@H](c2ccc(Br)cc2)C[C@@H](OCc2ccc(CO)cc2)O1	45µM	-
COc1ccc(-c2noc(CSc3nnc(C)n3-c3ccc(F)cc3)n2)cc1	-	.
Cc1cccc(N2CCN(CCCNc3ncnc4onc(-c5ccc(Cl)cc5)c34)CC2C)c1 (stereo not drawn)	-	.
COC(=O)C1=C(c2c(C)noc2C)C[C@@H]2CC[C@H]1N2C(=O)N1CCOCC1	50.1µM	-
COc1ccc(CCNC(=O)c2cnn(-c3cccc(C)c3)c2C2CCN(C(=O)OC(C)(C)C)CC2)cc1OC	-	.
CCOc1ccc(NC(=O)CCc2c(C)nc3nc(-c4cc(OC)cc(OC)c4)nn3c2C)cc1	-	.
O=c1c2ccccc2nc(COc2ccccc2)n1/N=C/c1ccc(O)c(O)c1	-	-
COC(=O)c1ccc(Cl)cc1NC(=O)Nc1nnc(N(C)Cc2ccccc2)s1	-	.
O=C(Nc1ccccc1F)c1ccc(O)c2ncccc12	-	-
Cc1cccc(NC(=O)CN2C(=O)N/C(=C\c3ccc(-c4cccc(C(=O)O)c4)o3)C2=O)c1	56µM	-
Cc1cccc(-c2nc(SCC(=O)Nc3ccc4c(c3)OCO4)c(-c3ccccc3)[nH]2)c1	-	.
Cc1nc2nc(NC(=O)c3cccc(Cl)c3)[nH]n2c(=O)c1Cc1ccccc1	-	.
O=C(CCc1c[nH]c2ccccc12)NCc1ccc2c(c1)OCO2	-	-
Cc1ccc(C)c(NC(=O)CSc2ncc3c(n2)-c2ccccc2N(Cc2ccccc2C)S3(=O)=O)c1	-	.
O=C1ON=C(c2cccc([N+](=O)[O-])c2)/C1=C/c1ccc(O)cc1	10µM	-
CN1C(=O)NC(c2ccccc2)C2=C1CN(CCc1ccccc1)C2=O (stereo not drawn)	?	-
CCCOc1ccc(C2C(C(=O)/C=C/c3ccco3)=C(O)C(=O)N2CCN2CCOCC2)cc1OC (stereo not drawn)	8.9µM	-
C=CCNc1nc(C2(C)CC3(CC(C)(C)OC3=O)C(=O)O2)cs1 (stereo not drawn)	50.1µM	-
O=C(CN1CCN(Cc2ccccc2Cl)C1=O)NCc1ccccc1Cl	5µM	.
Cc1cc(C)cc(NC(=O)c2cc(CN3CCCC3)on2)c1	-	.
SMILES	Sm TGR inh	SARS PLpro yeast
CCOC(=O)c1sc2ncn(CC(=O)Nc3ccc(C)cc3Br)c(=O)c2c1C	-	.
COc1ccc2oc(-c3ccco3)cc(=O)c2c1	-	-
CCN1CCN(C(=O)c2cc(-c3ccc(Cl)s3)nc3ccccc23)CC1	?	-
CCOc1ccc(C(NC(=O)/C=C/c2ccco2)c2ccc(OC)c(OC)c2)cc1 (stereo not drawn)	45µM	-
COc1ccccc1CNC(=O)C1CCCN(C(=O)c2cnn(-c3ccc(F)cc3)c2-n2cccc2)C1 (stereo not drawn)	-	.
CC[C@@]1(c2ccccc2OC)C(=O)N(C(=O)OC)N1C(=O)OC	25.1µM	-
COC(=O)c1sc(NC(=S)NC(=O)c2ccc(F)cc2)nc1C	-	-
Cc1oc(-c2ccccc2F)nc1CS(=O)CC(=O)NCc1ccccc1 (stereo not drawn)	-	?
Cc1cccc(N(Cc2cc3ccccc3[nH]c2=O)C(=O)c2ccco2)c1C	-	-
Cc1ccc2cc(CN(C)C(=O)c3cccc(Cl)c3)c(=O)[nH]c2c1	-	.
Cc1cccc(N2CCN(C(=O)CCCn3ncn4c(cc5occc54)c3=O)CC2)c1C	-	.
Cc1ccc(C)c(NC(=O)c2nc(Cl)ccc2Cl)c1	-	-
Cc1ccc(S(=O)(=O)c2cn(C)c3cc(N4CCOCC4)c(F)cc3c2=O)c(C)c1	-	.
O=C(CN(Cc1ccco1)Cc1cccs1)N1CCN(S(=O)(=O)c2cccc(F)c2)CC1	40µM	-
Cc1ccc(CN(C)C(=O)CCc2c[nH]c3ccccc23)o1	-	-
O=C(c1[nH]c2ccccc2c1Sc1ccc(Cl)cc1)N1CCCCC1	-	.
CCc1cccc(-n2c(=O)c3cccnc3n2CC(=O)Nc2ccc(OC)c(Cl)c2)c1	-	.
CCCCn1c(SCC(=O)N2CCOCC2)nnc1-c1cccs1	-	?
O=C(CSc1nc2ccccc2c(=O)n1Cc1ccccc1)NCc1ccco1	-	-
CCCc1[nH]nc2c1C(c1ccc(OCCN3CCOCC3)c(OC)c1)C(C#N)=C(N)O2 (stereo not drawn)	-	-
CCn1c(=O)n(CC)c2cc(N3CCCCC3)c(NC(=O)Nc3ccccc3C(F)(F)F)cc21	-	.
CC1CC(C)(C)N2C(=O)C(=C(C#N)C#N)c3cccc1c32 (stereo not drawn)	5.6µM	-
OC1CCN(Cc2ccc(OCc3ccccc3)cc2)CC1	-	-
Cc1ccc(C2c3c(oc4ccc(Cl)cc4c3=O)C(=O)N2CCCN2CCOCC2)o1 (stereo not drawn)	?	-
O=c1oc2ccccc2cc1-c1nc2ccccc2o1	-	-
SMILES	Sm TGR inh	SARS PLpro yeast
CC(OC(=O)c1cccs1)C(=O)NCc1ccco1 (stereo not drawn)	-	-
C#CCOc1ccc(C2C3=C(CCCC3=O)N(CC(=O)O)C3=C2C(=O)CCC3)cc1Br	39.8µM	-
Cc1ccc(NC(=O)CN2C(=O)N/C(=C\c3cccn3-c3cccc(C(=O)O)c3)C2=O)cc1	-	-
Cc1cc(C(=O)CSc2nnc(-c3ccco3)o2)c(C)n1-c1ccc2c(c1)OCCO2	-[11.4 µM]	-
CN(C(=O)/C=C/c1ccco1)c1ccccc1C(=O)O	3.5µM	-
C=Cc1ccc(CN2C(=O)N(c3ccc(C)c(C)c3)S(=O)(=O)c3ccccc32)cc1	-	.
CN(Cc1cccnc1)C(=O)CCCc1c[nH]c2ccccc12	31.6µM	-
Cc1cc2n(n1)SC(Nc1ccc(F)c(Cl)c1)N2 (stereo not drawn)	8.9µM	-
COCCn1c(SCC(=O)c2ccc3c(c2)OCCO3)nnc1-c1ccoc1C	28µM	-
CC(C)c1nnc(NC(=O)c2nc(S(=O)(=O)Cc3ccc(F)cc3)ncc2Cl)s1	25µM	-
C=Cc1ccc(Cn2c(C(=O)O)c(CNCc3ccc(F)cc3)c3ccc(C)cc32)cc1	-	.
COc1ccc(-c2cc(C(F)(F)F)nc(SCC(=O)N3CCCCC3)n2)cc1OC	-	.
O=C(OC(C(=O)NCc1cccs1)c1ccc(F)cc1)c1ccco1 (stereo not drawn)	-	-
Oc1ccc(COC2CCN(Cc3ccccc3)C2)c2cccnc12 (stereo not drawn)	45µM	-
COc1ccc(NC(=O)c2coc(C)c2)cc1	-	-
COc1ccc(CN2CCc3c(c(=O)n4ncc(C(=O)N5CCN(c6ccccc6OC)CC5)c4n3C)C2)cc1	-	.
COC(=O)c1cc(NC(=O)CC2C(=O)OCCN2Cc2ccccc2)cc(C(=O)OC)c1 (stereo not drawn)	-	.
CN(C)c1nc(C=C(C#N)C#N)c(Cl)n1-c1ccc(F)cc1	1.8µM	-
CCC(C)[C@H](NC(=O)NC1CCCc2ccccc21)C(=O)O (stereo partly drawn)	-	-
